Records with an inconclusive call do not appear. Activity calls are given as the source filed them. Calls come from the whole dose curve.
% is set by controls: 0 for no effect and ±100 for the full control effect.

This experiment in a line: p53 small molecule agonists, cell-based qHTS assay with human liver microsomes (AID 1963577).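 Note: p53 response element beta-lactamase reporter cells with liver microsomes plus NADPH.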 Particulars: HCT-116 p53RE-bla with human liver microsomes, ratio, 16 h; series mostly up to 66 µM; activation: at the top concentration. From the text: National Center for Advancing Translational Sciences [NCATS]
Division of Preclinical Innovation [DPI]
U.S. Environmental Protection Agency [EPA]
National Institutes of Environmental Health Sciences [NIEHS]
National Toxicology Program [NTP]
U.S. Food and Drug Administration [FDA]
p53, a tumor suppressor protein, is activated following cellular insult, including DNA damage and other cellular stresses. The activation of p53 regulates cell fate by inducing DNA repair, cell cycle arrest, apoptosis, or cellular senescence. The activation of p53, therefore, is a good indicator of DNA damage and other cellular stresses. […] The activation of the reporter gene under culture conditions can be detected by fluorescence intensity.
Tox21 Assay Protocol Summary:
The p53RE-bla cells were dispensed at 4,000cells/3ul/well in 1536-well black-clear bottom plates. After the assay plates were incubated at 37 C, 5% CO2 incubator for 5 hours, 23 nL of compounds dissolved in DMSO, positive controls or DMSO only was transferred to the assay plate. Following compound addition, 3 uL of human liver microsomes (XenoTech, Kansas City, KS) at final concentration of 0.5 mg/mL and 1uL of Beta-Nicotinamide adenine dinucleotide 2-phosphate (NADPH) at final concentration of 0.5 mg/mL were transferred to the assay plate. The plates were incubated at 37 C for 16 hours. 1 uL of LiveBLAzer detection mixture was added to each well and the plates were incubated at room temperature in the dark for 2 h.
(qHTS replaces the single test concentration by a dilution series.)
`CC(C)(O)c1ccc(CNC(=O)c2cccnc2Oc2ccc3nonc3c2)cc1`: the “activation” value was -11.9% (inactive). Consider `CCNS(=O)(=O)c1ccc(C)cc1`, for which the “activation” value is 0.0941% (inactive). As for `CC1(c2ccccc2)OC(C(=O)O)=CC1=O` (stereo not given), the “activation” value was 0.386% [at 30.3 µM] (inactive). As for `CC(C)CC(=O)C1C(=O)c2ccccc2C1=O`, the “activation” value is -8.71% (inactive).

Consider `CCOC(=O)N1CCC(Nc2ccc(Cl)cc2N)CC1`, for which the “activation” value is -3.86% [at 30.3 µM] (inactive). For `NCCCNCCSP(=O)(O)O`, the activation is 9.01% [at 5.99 µM] (inactive). Under `O=S1OCCO1` stands 1.05% (inactive); under `Cc1c(C(C)C)c(=O)n(-c2ccccc2)n1C`, 0.537% [at 30.3 µM] (inactive); under `CCC(CC)C(=O)O`, 4.28% (inactive). Under `CC(=O)OCC[N+](C)(C)C` stands 10.5% [at 30.3 µM] (inactive). Next, `C[C@@H]1[C@H](O)[C@@H](C)/C=C/C=C\C=C\C=C\C=C\C=C\C=C\[C@H](O[C@@H]2O[C@H](C)[C@@H](O)[C@H](N)[C@@H]2O)C[C@@H]2O[C@](O)(C[C@@H](O)C[C@@H](O)[C@H](O)CC[C@@H](O)C[C@@H](O)CC(=O)O[C@H]1C)C[C@H](O)[C@H]2C(=O)O` (stereo in doubt): -11.3% (inactive); `Cc1cccc(C)c1NC(=O)c1ccccc1C(=O)O`: 1.12% [at 30.3 µM] (inactive); `CCCCOC(=O)[C@@H](C)Oc1ccc(Oc2ccc(C(F)(F)F)cn2)cc1`: -2.37% (inactive). On to `Cc1ccc(N(CC2=NCCN2)c2cccc(O)c2)cc1`, for which the “activation” value is -2.24% [at 30.3 µM] (inactive). Next, `CC(C)(C)N(CCO)CCO`: 0.571% (inactive).

Turning to `O=C1[C@H](CC[C@H](O)c2ccc(F)cc2)[C@@H](c2ccc(O)cc2)N1c1ccc(F)cc1`, the “activation” value was -6.93% [at 30.3 µM] (inactive). As for `Cn1c(=O)cc(Oc2ccc(F)cc2F)c2cnc(NCC(C)(C)O)nc21`, the “activation” value was -7.78% (inactive). Under `CC(=O)C=O` stands -3.45% (inactive).

`CN1CCC(=C2c3ccccc3CCc3sccc32)CC1`: the “activation” value is 10% [at 30.3 µM] (inactive).

As for `Brc1ccccn1`, the “activation” value is 2.1% (inactive).

`CC1OCCC1=O` (stereo not given): the “activation” value is 3.53% (inactive). Under `N#Cc1cc2ccccc2c2ccccc12` stands 4.56% (inactive); under `COc1ccc(C(=O)Nc2ccccc2)cc1[N+](=O)[O-]`, -6.49% (inactive); under `CCCCC(CC)COC(=O)COc1ccc(Cl)cc1Cl` (stereo not given), -3.84% (inactive). For the compound `C=C[Si](C)(C)Cl`, the activation is -12.4% [at 5.99 µM] (inactive).

In the case of `O=C(Nc1ccc([N+](=O)[O-])cc1)Nc1ccc([N+](=O)[O-])cc1`, the “activation” value is 3.77% [at 30.3 µM] (inactive).

With `CC(=O)c1ccc2ccc3ccccc3c2c1`, the “activation” value is -5.3% (inactive). Next, `COc1cc2[nH]c(=O)[nH]c(=O)c2cc1OC`: -3.44% [at 30.3 µM] (inactive); `Oc1ccc(C(O)CNCCCCCCNCC(O)c2ccc(O)c(O)c2)cc1O` (stereo not given): -6.11% [at 30.3 µM] (inactive). Under `CCCCC` stands 0.126% (inactive); under `Cc1ccc(Cl)cc1Cl`, 3% (inactive).

Regarding `CCOc1nc2cccc(C(=O)O)c2n1Cc1ccc(-c2ccccc2-c2nn[nH]n2)cc1`, the “activation” value was 0.165% [at 30.3 µM] (inactive). Regarding `Cc1c(C)c2c(c(C)c1O)CC[C@@](C)(CCC[C@H](C)CCC[C@H](C)CCCC(C)C)O2`, the “activation” value is -0.0451% (inactive).

On to `O=C(CCCl)NCc1ccccc1`, for which the “activation” value was -1.2% [at 30.3 µM] (inactive). As to `CN(C)CCCSc1ccccc1NC(=O)/C=C/c1ccccc1`, the “activation” value was -5.49% [at 30.3 µM] (inactive). Under `CCCCCCCCCOC(C)=O` stands -0.811% (inactive). Under `OC[C@@H](O)[C@H](O)[C@@H](O)[C@@H](O)CO` stands 3.51% (inactive); under `CC1=CC(=O)CC(C)(C)C1(O)/C=C/C(C)=C\C(=O)O` (stereo not given), 0.777% (inactive); under `N#CCc1ccccc1[N+](=O)[O-]`, 1.31% (inactive).

With `CC1=CC[C@H](C(C)C)C=C1`, the “activation” value is 0.439% (inactive).

Source of the values: PubChem BioAssay (Tox21).
